According to PubChem BioAssay AID686979 (National Center for Advancing Translational Sciences (NCATS), 2013):
Screen size: about 420,000 compounds; about 50,000 (12%) were called active. Inconclusive results (about 26%) are left out. This is one part of a sample in which actives are shown more often than they occur. Calls come from the whole dose curve; as a rule, active = well fitted inhibition curve with a large enough effect; inconclusive = small, poorly fitted or top-dose-only effect; inactive = flat fitted curve, though single readings scatter.

Test: qHTS for Inhibitors of human tyrosyl-DNA phosphodiesterase 1 (TDP1): qHTS in cells in presence of CPT; note: nearly all actives have a fitted effect of over 55% in size
Details: chicken DT40 Tdp1-/-;hTDP1 cells + 20 nM CPT, ATP luminescence, 48 h; series mostly up to 46.2 µM; activity change, negative = growth inhibition: at the top concentration
How it was run: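 Cell growth measured by CellTiter-Glo luminescence after a minimum 48 h, 37 C compound exposure with 20 nM CPT in Tdp1-knockout DT40 cells stably expressing hTDP1, seeded 400/well; qHTS titration format.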
% is set by controls: 0 for no effect and ±100 for the full control effect; potency is the fitted concentration of half-maximal effect.

Row | Compound | activity change, negative = growth inhibition | Potency
1 | Cc1ccc(CNC(=O)C(=O)c2cn(CC(=O)N3CCCC3)c3ccccc23)cc1 | -29.5% (inactive) | –
2 | CN(CC(=O)NCc1ccc(Cl)cc1)S(=O)(=O)c1cccs1 | -1.91% (inactive) | –
3 | O=S(=O)(NCCc1ccncc1)c1ccccc1 | -7.23% (inactive) | –
4 | O=C(NCc1ccco1)c1cccn2c(=O)c3c4c(sc3nc12)CCCC4 | – | 9.2 µM (active)
5 | Cc1cccc(C)c1Nc1c(-c2ccccc2O)nc2ncccn12 | – | 20.6 µM (active)
6 | CCOC(=O)CSc1nnc(NC(=O)c2cccc(S(=O)(=O)N3CCCCC3)c2)s1 | -22.7% (inactive) | –
7 | O=C1/C(=C\c2ccsc2)NC(=S)N1c1ccccc1 | -5.02% (inactive) | –
8 | CCC(C)N(C(=O)CSc1nnnn1-c1ccccc1OC)C1CCS(=O)(=O)C1 (stereo unspecified) | -22.6% (inactive) | –
9 | COC(=O)[C@@]1(Cc2ccc(OC)cc2)[C@H]2c3cc(C(=O)N4CCCC4)n(Cc4ccc(OC(F)(F)F)cc4)c3C[C@H]2CN1C(=O)c1ccccc1 | – | 16.4 µM (active)
10 | Cc1cc(C)c(S(=O)(=O)c2ccccc2)c(OC(=O)c2c(F)cccc2Cl)n1 | -13.3% (inactive) | –
11 | CCOC(=O)c1nnn(-c2nonc2-n2cccc2)c1CN1CCC(C(=O)OCC)CC1 | – | 18.4 µM (active)
12 | Cc1cc(NC(=O)c2cc3ccccc3o2)no1 | – | inactive
13 | CC(C)NC(=O)c1nn(-c2ccccc2F)nc1CO | -8.52% (inactive) | –
14 | CC(C)N1C[C@@H](NCc2ccccc2O)C[C@H]1C(=O)N1CCN(c2cccc(C(F)(F)F)c2)CC1 | -8.03% [at 9.04 µM] (inactive) | –
15 | Cc1c(C)c2ccc(OCC(=O)N3CCC(C(=O)O)CC3)c(C)c2oc1=O | 17.1% (inactive) | –
16 | CCNCc1cc2cc(C)ccc2[nH]c1=O | – | 18.4 µM (active)
17 | CCOC(=O)c1cccc(NC(=O)CCOc2ccccc2)c1 | 10.4% (inactive) | –
18 | O=S(=O)(NCCS(=O)(=O)N1CCN(c2ccccc2)CC1)c1ccc(F)cc1 | 11.5% (inactive) | –
19 | CCOc1ccc(S(=O)(=O)N2CCC(c3ccccc3)CC2)cc1C(=O)O | 3% (inactive) | –
20 | NC(=O)C[n+]1cccc(C(N)=O)c1 | -1.13% (inactive) | –
21 | COc1ccccc1-c1sc2ccccc2c1-c1ccc(C(C)=O)cc1 | -23% (inactive) | –
22 | COCCn1c(=S)[nH]c2cc(C(=O)NCCc3ccc(OC)c(OC)c3)ccc2c1=O | -21.7% (inactive) | –
23 | O=C(Nc1ccc(Cl)c(C(F)(F)F)c1)C1Cc2c(-c3ccccc3Oc3ccccc3)ccnc2O1 (stereo unspecified) | – | 18.4 µM (active)
24 | Cc1[nH]c(C)c(S(=O)(=O)N2CCC(C)CC2)c1C(=O)N1CCCC1 | -6.25% (inactive) | –
25 | COc1ccccc1NC(=O)N(O)C1(C#N)CCCCC1 | 5.21% (inactive) | –
26 | COc1ccc(CNC(=O)Cn2nnc(-c3ccc(S(C)(=O)=O)cc3)n2)cc1 | 1.87% (inactive) | –
